This passage reports inhibition results from PubChem BioAssay AID463195 (Sanford-Burnham Center for Chemical Genomics, 2010).

In all, about 330,000 compounds went through this assay and about 4,600 (1.4%) were called active.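 Rule for the calls: active = inhibition of 40% or more at the single tested concentration; inactive = the rest.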 Only a selection was taken, and actives are over-represented in it overall.

The test is described as follows: wild-type TIM10 yeast growth inhibition – luminescence, uHTS, counter-screen for tim10-1 yeast inhibitor project, primary screen (AID 463195).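 Note: wild-type TIM10 isogenic control strain grown at permissive 25 °C; 0% = DMSO yeast wells and 100% = minimal medium wells without yeast.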 The conditions noted are these: S. cerevisiae TIM10 strain growth, BacTiter-Glo luminescence, 24 h; at 10 µM; hits give high values. In general terms: A counterscreen serves to expose hits that act by an unwanted route or on another target.
For the compound `COC(=O)[C@@H]1CC[C@H](C)[C@@H](c2ccc(C)cc2)N1C(=O)c1ccc(/C=N/O[C@H](C)c2cn([C@@H]3COC[C@H]3O)nn2)cc1`, the inhibition (in general, the change of the read-out against control, counted positive when it falls) is -0.068% (inactive). `COc1ccc(OCC(=O)Nc2ccc(NC(=O)c3ccco3)c(C)c2)cc1`: the inhibition was -13.8% (inactive).

On to `CCC(C)Cn1c(O)cc2nn(-c3nc4ccccc4s3)c(=O)c-2c1C` (stereo unspecified), for which the inhibition is -6.61% (inactive). For the compound `Cc1cc(CNC(=O)c2cccc([N+](=O)[O-])c2)c2ccccc2n1`, the inhibition is 8.64% (inactive). For `CCSC1=C(C#N)C(=O)n2c1cc1c2CCCC1`, the inhibition was 63% (active).

Turning to `Cc1cc(NCc2ccco2)n2c(nc3ccccc32)c1C#N`, the inhibition was -0.142% (inactive). Consider `CC(Sc1nnc2c(n1)C1CCC2(C)C1(C)C)C(=O)Nc1ccccc1` (stereo unspecified), for which the inhibition is 14.6% (inactive). To `C=CCNC(=O)COC(=O)CNC(=O)c1cc(Cl)cc([N+](=O)[O-])c1` belongs -0.359% (inactive). Consider `Cc1ccccc1OCC(=O)Nc1ccc(N2CCN(C(=O)C(C)C)CC2)c(Cl)c1`, for which the inhibition was 65.5% (active). With `Cc1nnc(-c2ccc(Oc3ccc(C)c(C)c3)c([N+](=O)[O-])c2)o1`, the inhibition was 17.1% (inactive). `Cc1cccc(NC(=O)CN2CCN(CC(=O)NCC3(N4CCCCC4)CCCCC3)CC2)c1C`: the inhibition is -26% (inactive). In the case of `Cc1cccc(-n2ncc3c(=O)[nH]c(SCC(=O)Nc4cc(C)on4)nc32)c1`, the inhibition was -12.1% (inactive). Turning to `CC1CC(=O)Nc2ccccc2N1S(=O)(=O)c1cccs1` (stereo unspecified), the inhibition is 5.91% (inactive). As for `O=[N+]([O-])c1cccc(Nc2c3ccccc3nc3ccccc23)c1`, the inhibition is 42.1% (active). To `Nc1ncnc2c1ncn2[C@@H]1O[C@H](CNS(=O)(=O)c2ccc(-c3ccno3)s2)[C@@H](O)[C@H]1O` belongs -1.72% (inactive); to `Cc1ccc(CN(N=Nc2nonc2N)c2nonc2N)c(C)c1`, 36.7% (inactive); to `Cc1ccc(C(=O)Nc2ccc(C)c(S(=O)(=O)N(C)C)c2)s1`, 10.9% (inactive). As to `CCN(CC(=O)NC(C)C)C(=O)c1cc(S(=O)(=O)N2CCCCC2)ccc1N1CCCCC1`, the inhibition is -4.18% (inactive). The result for `COc1ccc2nc(N3CCN(C(=O)c4ccc([N+](=O)[O-])o4)CC3)sc2c1` reads 43.2% (active); that for `Cc1ccc2nc(N3CCN(C(=O)c4ccco4)CC3)sc2c1`, -6.8% (inactive); that for `CC(=O)N1c2ccccc2N(Cc2ccc([N+](=O)[O-])cc2)C(=O)C1(C)C`, 27.8% (inactive).

Regarding `O=C(/C=C/c1cc2c(cc1Br)OCO2)NCc1ccc(Cl)cc1`, the inhibition was -5.07% (inactive). For the compound `COC(C[C@H](O)CC(=O)[C@@H](C)OCc1ccccc1)OC`, the inhibition was 8.38% (inactive).

As to `COc1ccc(N2C(=O)CC(SC(C)C)C2=O)cc1` (stereo unspecified), the inhibition was 5.36% (inactive). The result for `COc1ccc(Nc2oc(-c3ccccc3Cl)nc2C#N)cc1` reads 13.8% (inactive); that for `O=C(Nc1ccc(O)cc1)c1ccc(NC(=O)c2ccco2)cc1`, -7.64% (inactive); that for `O=C1c2ccccc2C(=O)N1CC1c2ccccc2CCN1S(=O)(=O)c1ccccc1` (stereo unspecified), 40.3% (active). For the compound `O=C1OCCN1C(=O)[C@H]1[C@H](c2ccccc2)C(c2ccc(F)cc2)=NN1c1ccccc1`, the inhibition was 13.6% (inactive). In the case of `c1ccc(-c2nc(NCc3ccco3)c3ccccc3n2)cc1`, the inhibition was 49.9% (active). Turning to `CCn1c(=O)c(C(=O)NCc2ccc3c(c2)OCO3)c(O)c2ccccc21`, the inhibition is -11.9% (inactive). As to `OC(c1ccccc1)c1nccn1Cc1ccccc1` (stereo unspecified), the inhibition was 8.31% (inactive).

Turning to `CNS(=O)(=O)c1ccc(NC(=O)C2CC(=O)N(c3ccc(Cl)cc3)C2)cc1` (stereo unspecified), the inhibition is -1.17% (inactive).

Regarding `Nc1cccc(S(=O)(=O)Nc2ccc(SC(F)F)cc2)c1`, the inhibition is 15.6% (inactive). For the compound `Cc1nn(Cc2ccc(F)cc2)c(C)c1NC(=O)c1cccnc1Cl`, the inhibition was -10.4% (inactive). `CC(C)(C)c1cc(C(=O)N/N=C/c2ccc([N+](=O)[O-])s2)n[nH]1`: the inhibition was 22% (inactive). Take `C=CCC(CC=C)(C(N)=O)c1ccccc1`: the inhibition was 1.01% (inactive).

Consider `O=C(NCc1ccc(F)cc1)C1CCN(C(=O)Nc2ccc(F)cc2)CC1`, for which the inhibition is -14% (inactive). Take `CC(=NCc1ccco1)c1c(C(F)(F)F)[nH]n(-c2nc3ccccc3s2)c1=O`: the inhibition is 50.6% (active). To `Cc1ccc(C)c(NC(=O)C2Cc3ccccc3CN2C(=O)OCc2ccccc2)c1` (stereo unspecified) belongs 27.9% (inactive); to `CC(NC(=S)Nc1ccccc1)C1COc2ccccc2O1` (stereo unspecified), 47.6% (active). Take `COc1ccc(Cn2c(-c3ccc(Cl)cc3)c[n+]3ccccc23)cc1`: the inhibition is 45.6% (active). On to `Nc1nonc1-n1nnc(C(=O)N/N=C/c2c[nH]c3ccccc23)c1-c1ccccc1`, for which the inhibition was 12.9% (inactive).

`O=C(NCCN1C(=O)S/C(=C\c2cccnc2)C1=O)c1ccc(S(=O)(=O)N2CCCC2)cc1`: the inhibition is 2.86% (inactive). `S=C(NCCCc1ccccc1)Nc1ccc(Br)cc1`: the inhibition was 43.1% (active). As to `CC(=O)c1ccc(N2CCN(C(=O)c3ccc(Cl)c(S(=O)(=O)NC4CC4)c3)CC2)c(F)c1`, the inhibition is -5.83% (inactive).

In the case of `N#Cc1ccc(C(=O)Nc2nc(-c3cccs3)c(C(=O)C(F)(F)F)s2)cc1`, the inhibition is 9.92% (inactive). For `CC(=O)Nc1ccc(CC#N)cc1`, the inhibition was 12.5% (inactive). For `Cc1cc(C(C)(C)C)cc(C)c1N`, the inhibition is -4.47% (inactive). For `CC(=O)c1cnc(-c2ccccc2)s1`, the inhibition is 12.3% (inactive). The result for `Cc1ccc(S(=O)(=O)N(C)CC(=O)NCCc2c[nH]c3ccccc23)cc1` reads -8.68% (inactive); that for `COC(=O)Nc1ccc(S(=O)(=O)N2CCN(CCN3C(=O)C4C5C=CC(C5)C4C3=O)CC2)cc1` (stereo unspecified), -10.8% (inactive). As to `CCc1ccc(CN2C(=O)c3ccccc3C2C(=O)NCC2CCCO2)cc1` (stereo unspecified), the inhibition was -1.35% (inactive).

With `N#Cc1cccc(Nc2c3c(nc4ccccc24)CCCC3)c1`, the inhibition was 22.5% (inactive).

Turning to `CC(=O)OCC(COC(C)=O)OC(C)=O`, the inhibition was 5.8% (inactive). `Cc1cc(SCc2c(F)cccc2Cl)nc(=O)[nH]1`: the inhibition was 9.07% (inactive). On to `O=C1c2ccccc2C(=O)c2c1cccc2N1CCN(C/C=C/c2ccccc2)CC1`, for which the inhibition was 38.5% (inactive).

On to `CN(c1ccc(OCC(=O)O)cc1)S(=O)(=O)c1ccc2ccccc2c1`, for which the inhibition is -10.2% (inactive). Regarding `CCN(CC)S(=O)(=O)N1CCC(C(=O)NC(C)CCc2ccccc2)CC1` (stereo unspecified), the inhibition was -3.42% (inactive). With `Nc1ccccc1SC(C[N+](=O)[O-])c1ccccc1` (stereo unspecified), the inhibition was 59.3% (active).

Regarding `COc1ccc([N+](=O)[O-])cc1-c1nc2ccccc2nc1-c1ccccc1`, the inhibition is 12.2% (inactive).

For the compound `O=C(Nc1ccccc1)c1ccc(NC(=O)c2cccs2)cc1`, the inhibition is -10.3% (inactive). To `Cc1cccc(NC(=O)CN2CCN(C(=O)C3CCN(C(=O)/C=C/c4ccccc4)CC3)CC2)c1C` belongs 8.87% (inactive); to `C/C(=N/NC(=O)c1ccncc1)c1ccc2c(c1)OCO2`, -3.5% (inactive). `O=C(/C=C/c1c(F)cccc1Cl)Nc1nn[nH]n1`: the inhibition was 0.073% (inactive). `CCc1ccc2c(c1)C1(NN=C(c3ccccc3)S1)C(=O)N2` (stereo unspecified): the inhibition was 41.4% (active). On to `CCCN1CCn2c3c(c4cc(Br)ccc42)CCCC31` (stereo unspecified), for which the inhibition was 6.43% (inactive).

As to `CCN(c1ccccc1)S(=O)(=O)c1ccc(N)cc1`, the inhibition is 8.8% (inactive).

As to `COc1cc(C(=O)NN(CCC#N)C2=NS(=O)(=O)c3ccccc32)cc(OC)c1OC`, the inhibition is 8.55% (inactive). The result for `C[C@H](NC(=O)OC(C)(C)C)c1nnc(SCC(=O)Nc2ccc(Br)cc2)o1` reads 9.84% (inactive). Regarding `O=C(O)Cc1csc(NC(=O)CSc2nnnn2-c2ccc(O)cc2)n1`, the inhibition is -3.77% (inactive). To `O=C(Nc1ccc2oc(-c3ccccc3F)nc2c1)c1ccco1` belongs 67.2% (active). For `COc1ccc(C(=O)N2CCCC(C(=O)c3ccccc3OC)C2)cc1OC` (stereo unspecified), the inhibition was 1.3% (inactive).

In the case of `C/C(=N/NC(=S)Nc1ccccc1)c1ccc2c(c1)OCO2`, the inhibition is 43.2% (active). On to `COc1ccc(NC(=O)/C(C#N)=C\c2cc(OC)c(OCc3ccc(C(=O)O)cc3)cc2Br)cc1`, for which the inhibition was 26.4% (inactive). As for `O=C(N/N=C\c1cccc(Br)c1)c1ccccc1-n1cccc1`, the inhibition was 51.9% (active).

Consider `CC(C)c1ccc(S(=O)(=O)N2CCN(C(C)C(=O)NC3CCCC3)CC2)cc1` (stereo unspecified), for which the inhibition was -30.5% (inactive). The result for `O=C(c1snnc1-c1ccccc1)N1CCOCC1` reads 15.4% (inactive); that for `CC(=O)C1=C(O)C(=O)N(c2cccnc2)C1c1ccc([N+](=O)[O-])cc1` (stereo unspecified), -3.83% (inactive); that for `CCN(CC(=O)Nc1ccc(OC)cc1)C(=O)CSCc1ccc(C)cc1`, -9.01% (inactive). Regarding `Cc1cccc(NC(=S)Nc2ccc(Cl)c(Cl)c2)c1`, the inhibition is 24.3% (inactive).

Turning to `COc1ccc(CCNC(=O)c2cnc(Cl)c(Cl)c2)cc1`, the inhibition is -23.1% (inactive). To `O=C(Nc1ccncc1)c1ccc(Cl)c([N+](=O)[O-])c1` belongs -47.9% (inactive). To `Cc1cc(N/N=C\c2ccc(Br)cc2)nc(-n2nc(C)cc2C)n1` belongs 28.7% (inactive); to `COc1ccc(OC)c2sc(NC(=O)C3COc4ccccc4O3)nc12` (stereo unspecified), 43.3% (active). As to `COc1ccc(/C(N)=N/OC(=O)Oc2ccccc2)cc1`, the inhibition is 2.38% (inactive). To `O=C(Nc1cccc(Cl)c1)OCc1ccccn1` belongs 47.9% (active). Take `CCC1(CC)NC(=O)N(Cc2nc3ccccc3s2)C1=O`: the inhibition is 0.882% (inactive). To `O=C(NC(=O)c1ccccc1N1CCCCC1)Nc1ccc(Br)cc1` belongs 14.8% (inactive); to `CN(C(=O)CN(CCO)CC(=O)N(C)C(C)(C)Cc1ccccc1)C(C)(C)Cc1ccccc1`, 15.9% (inactive). Take `CC(C)Oc1c(Br)cc(Br)cc1/C=N/NC(N)=S`: the inhibition is 51.7% (active). On to `Cc1ccc(-n2cnc3ncnc(-c4ccccc4)c32)cc1`, for which the inhibition was -13% (inactive). Regarding `O=C(CSCc1ccccc1)Nc1ccccc1`, the inhibition was -3.8% (inactive).

Turning to `C=CCSc1nnc(N2C(=O)C(O)=C(C(=O)c3ccco3)C2c2ccc(F)cc2)s1` (stereo unspecified), the inhibition was 1.92% (inactive).

For the compound `Cc1ccc(/C=C/C(=O)OCC(=O)NCc2ccc(Cl)cc2)o1`, the inhibition is -3.46% (inactive). To `Cc1ccc(/C(N)=N/OC(=O)COc2ccc(Cl)c(C)c2)cc1` belongs 30.7% (inactive); to `COc1ccc(N2CC(C(=O)NCCS(=O)(=O)N3CCN(c4ccccc4)CC3)CC2=O)cc1` (stereo unspecified), -13.2% (inactive).
